# Reference: PubChem BioAssay
# The source made the active and inactive calls.
# Tests used:
# [1] = optical density shifts of acrAB sulA E. coli – strain DRC41, OD650, 48 h, E. coli filamentation inducer project, primary screen (AID 1152); details: higher = more signal, called active from +8 up or from −8 down;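 further: E. coli MC1000 strain DRC41 lacking acrAB efflux pump and sulA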
# [2] = probe aLefty1 binding on compound microarray – biochemical, small-molecule microarray, 635/667 nm fluorescence, primary screen (AID 1153); details: higher = more signal;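 further: score merges spot fluorescence with signal-to-noise ratio from the scanned slide images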
# [3] = plasmodial surface anion channel blockers, osmotic lysis – cell-based, P. falciparum Indochina, OD700, 1 h, primary screen (AID 1154); details: P. falciparum Indochina infected RBC osmotic lysis, higher = more signal, called active from +8 up or from −8 down
# [4] = plasmodial surface anion channel blockers, osmotic lysis – cell-based, P. falciparum Indochina, OD700, 2 h, primary screen (AID 1155);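 further: lysis reports solute entry through the parasite surface anion channel PSAC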; details: P. falciparum Indochina infected erythrocytes, higher = more signal, called active from +8 up or from −8 down
# [5] = changes in parasitized red cell lysis, either direction – P. falciparum Indochina, OD700, 3 h, PSAC antagonist project, primary screen (AID 1156); details: P. falciparum-infected erythrocytes, osmotic lysis, higher = more signal, called active from +8 up or from −8 down
# [6] = plasmodial surface anion channel blockers, osmotic lysis – cell-based, P. falciparum Indochina, OD700, 18 h, primary screen (AID 1157); details: P. falciparum Indochina infected erythrocytes, osmotic lysis OD700, 18 h; higher = more signal, called active from +8 up or from −8 down
# [7] = S6 kinase pathway phospho-S6 level changes – cell-based, A549, cytoblot, luminescence, serum-stimulated, primary screen (AID 1158); details: 5 h, higher = more signal;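 further: serum-stimulated A549 lung adenocarcinoma cells; signal is phosphorylated S6 detected by cytoblot immunostaining with HRP secondary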
# [8] = target: NADPH oxidase 2 (Homo sapiens) (UniProt P04839); experiment: compounds shifting NOX2 Amplex Red fluorescence – cell-based, HEK293-NOX2, PMA-stimulated, NOX inhibitor project, primary screen (AID 1159); details: 45 min, higher = more signal, called active from +8 up or from −8 down; further: test concentration not given here
# Chain of NADPH oxidase 2 (Homo sapiens) (P04839 whole entry, looked up): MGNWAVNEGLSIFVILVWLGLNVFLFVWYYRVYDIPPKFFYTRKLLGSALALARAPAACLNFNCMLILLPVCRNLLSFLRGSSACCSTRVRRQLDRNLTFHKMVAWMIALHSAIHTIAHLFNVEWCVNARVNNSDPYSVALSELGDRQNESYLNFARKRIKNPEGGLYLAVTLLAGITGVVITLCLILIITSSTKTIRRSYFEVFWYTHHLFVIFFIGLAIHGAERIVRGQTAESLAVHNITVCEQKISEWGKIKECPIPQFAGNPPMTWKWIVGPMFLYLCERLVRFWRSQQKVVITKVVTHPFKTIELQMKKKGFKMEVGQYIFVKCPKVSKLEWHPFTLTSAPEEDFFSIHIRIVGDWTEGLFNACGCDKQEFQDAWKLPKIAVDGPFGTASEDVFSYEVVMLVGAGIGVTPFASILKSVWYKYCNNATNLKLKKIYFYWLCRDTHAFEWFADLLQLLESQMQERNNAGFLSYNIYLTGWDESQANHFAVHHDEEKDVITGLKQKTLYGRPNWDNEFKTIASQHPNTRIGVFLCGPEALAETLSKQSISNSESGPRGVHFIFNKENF
# [9] = target: NADPH oxidase 4 (Homo sapiens) (UniProt Q9NPH5); experiment: compounds shifting NOX4 Amplex Red fluorescence – cell-based, HEK293-NOX4, tetracycline-induced, NOX inhibitor project, primary screen (AID 1160); details: HEK293-NOX4, Amplex Red H2O2 fluorescence, 45 min; higher = more signal, called active from +8 up or from −8 down
# Chain of NADPH oxidase 4 (Homo sapiens) (Q9NPH5 whole entry, looked up): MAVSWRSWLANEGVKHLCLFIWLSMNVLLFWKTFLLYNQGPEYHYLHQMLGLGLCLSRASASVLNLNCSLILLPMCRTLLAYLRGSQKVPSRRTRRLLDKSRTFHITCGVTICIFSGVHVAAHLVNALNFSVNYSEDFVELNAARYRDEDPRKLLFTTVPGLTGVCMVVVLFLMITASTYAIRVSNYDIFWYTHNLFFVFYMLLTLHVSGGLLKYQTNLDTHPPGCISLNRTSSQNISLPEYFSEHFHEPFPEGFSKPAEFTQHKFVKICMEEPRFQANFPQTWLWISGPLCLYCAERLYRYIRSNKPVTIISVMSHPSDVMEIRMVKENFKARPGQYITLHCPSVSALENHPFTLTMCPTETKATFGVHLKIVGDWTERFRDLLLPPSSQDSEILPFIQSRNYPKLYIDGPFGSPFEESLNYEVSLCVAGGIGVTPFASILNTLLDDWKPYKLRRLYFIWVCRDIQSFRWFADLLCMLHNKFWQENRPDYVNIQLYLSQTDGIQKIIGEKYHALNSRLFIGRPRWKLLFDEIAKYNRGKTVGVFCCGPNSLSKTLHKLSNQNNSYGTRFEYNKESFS
# [10] = target: NADPH oxidase 5 (Homo sapiens) (UniProt Q96PH1); experiment: compounds shifting NOX5 Amplex Red fluorescence – cell-based, HEK293-NOX5, NOX inhibitor project, primary screen (AID 1161); details: HEK293-NOX5, ionomycin, 45 min, higher = more signal
# Chain of NADPH oxidase 5 (Homo sapiens) (Q96PH1 whole entry, looked up): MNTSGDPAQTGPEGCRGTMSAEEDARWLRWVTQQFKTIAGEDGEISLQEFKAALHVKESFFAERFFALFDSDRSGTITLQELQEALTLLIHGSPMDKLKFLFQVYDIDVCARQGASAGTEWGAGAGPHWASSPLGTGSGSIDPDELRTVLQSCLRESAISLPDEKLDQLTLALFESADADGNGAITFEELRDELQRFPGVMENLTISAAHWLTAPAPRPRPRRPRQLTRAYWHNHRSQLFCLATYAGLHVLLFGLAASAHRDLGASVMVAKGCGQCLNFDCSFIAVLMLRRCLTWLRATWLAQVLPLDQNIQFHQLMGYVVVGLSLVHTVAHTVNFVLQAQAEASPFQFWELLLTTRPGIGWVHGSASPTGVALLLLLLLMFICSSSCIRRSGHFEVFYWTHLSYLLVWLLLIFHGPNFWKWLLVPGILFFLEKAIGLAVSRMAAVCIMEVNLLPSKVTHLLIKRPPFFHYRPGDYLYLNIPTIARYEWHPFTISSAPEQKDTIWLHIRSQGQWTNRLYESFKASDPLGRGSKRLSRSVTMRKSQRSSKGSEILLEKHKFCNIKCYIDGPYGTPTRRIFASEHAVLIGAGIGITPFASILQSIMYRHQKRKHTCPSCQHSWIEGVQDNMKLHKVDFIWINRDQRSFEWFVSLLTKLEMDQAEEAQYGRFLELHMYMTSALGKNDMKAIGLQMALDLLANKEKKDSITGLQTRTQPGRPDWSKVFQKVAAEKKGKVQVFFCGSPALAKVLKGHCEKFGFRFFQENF
# [11] = compound effects on lung adenocarcinoma cell viability – A549, calcein-AM fluorescence, 48 h, basal, profiling panel (AID 1162); details: higher = more signal; further: test concentration not given here
# [12] = compound effects on differentiated 3T3-L1 adipocyte viability – cell-based, 3T3-L1 adipocytes, calcein-AM fluorescence, 48 h, basal, profiling panel (AID 1163); details: 3T3-L1 adipocytes viability, higher = more signal; further: test concentration not given here
# [13] = compound effects on hepatocellular carcinoma cell viability – HepG2, calcein-AM fluorescence, 48 h, basal, profiling panel (AID 1164); details: higher = more signal; further: test concentration not given here
# [14] = compound effects on multiple myeloma cell viability – MM1S, calcein-AM fluorescence, 48 h, basal, profiling panel (AID 1165); details: higher = more signal;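 further: viability of MM1S multiple myeloma cells under basal unstimulated conditions; test concentration not given here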
# [15] = calcein-AM signal in unstimulated myeloma cells – cell-based, calcein-AM fluorescence, 48 h, PK04 Diversity Set, profiling panel (AID 1166); details: RPMI8226 myeloma viability, higher = more signal;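 further: cells grown under basal conditions without added stimulus; test concentration not given here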
# [16] = JC-1 mitochondrial signal, unstimulated HepG2 cells – cell-based, JC-1 fluorescence, 24 h, 100 nL compound, profiling panel (AID 1167); details: HepG2 mitochondrial potential, higher = more signal; further: test concentration not given here
# [17] = JC-1 mitochondrial signal, unstimulated adipocytes – cell-based, JC-1 fluorescence, 3T3-L1 adipocytes, 24 h, 100 nL compound, profiling panel (AID 1168); details: JC-1 mitochondrial fluorescence, higher = more signal, called active from +8 up or from −8 down; further: test concentration not given here
# [18] = JC-1 mitochondrial signal, unstimulated myeloma cells – cell-based, JC-1 fluorescence, RPMI8226, 24 h, 100 nL compound, profiling panel (AID 1169); details: JC-1 mitochondrial potential fluorescence, higher = more signal; further: test concentration not given here
# [19] = JC-1 mitochondrial signal, unstimulated MM1S myeloma – cell-based, JC-1 fluorescence, 24 h, 100 nL compound, profiling panel (AID 1170); details: MM1S mitochondrial potential, higher = more signal; further: test concentration not given here
# [20] = resazurin metabolic signal in A549 cells – cell-based, resazurin fluorescence, 24 h, PK04 Diversity Set, profiling panel (AID 1171); details: A549 viability, higher = more signal, called active from +8 up or from −8 down; further: test concentration not given here
Compound,z-score [1],composite z-score [2],z-score [3],z-score [4],z-score [5],z-score [6],z-score [7],z-score [8],z-score [9],z-score [10],z-score [11],z-score [12],z-score [13],z-score [14],z-score [15],z-score [16],z-score [17],z-score [18],z-score [19],z-score [20]
N#Cc1ccc(C(O)C2C=CC3C(=O)N(c4ccccc4)C(=O)C3N2Nc2ccc([N+](=O)[O-])cc2)cc1 (stereo not given),-0.955 (inactive),0.391,25.8 (active),12.8 (active),2.25 (inactive),1.56 (inactive),-0.283,-0.562 (inactive),-2.25 (inactive),-1.83,-0.211,-1.46,0.436,-0.0671,-0.333,-2.66,-1.78 (inactive),0.5,-1.43,-0.233 (inactive)
CC(C)CNC(=O)[C@@H]1c2ccccc2C(=O)N(CC23CC4CC(CC(C4)C2)C3)[C@H]1c1ccc(CO)cc1,0.075 (inactive),-0.0559,0.317 (inactive),-0.93 (inactive),-0.348 (inactive),-1.22 (inactive),0.84,-0.234 (inactive),-0.616 (inactive),-1.78,0.226,0.918,0.537,0.107,-0.35,1.38,1.64 (inactive),-0.217,-0.0634,0.915 (inactive)
N[C@@H](Cc1ccccc1)Cn1cc(C2(O)CCCCC2)nn1,-1.05 (inactive),0.099,0.225 (inactive),-0.304 (inactive),0.005 (inactive),0.137 (inactive),-0.225,0.0811 (inactive),1.51 (inactive),1.19,-0.359,-0.169,0.0224,-0.991,-0.775,-0.739,-0.375 (inactive),-0.622,-0.313,-0.279 (inactive)
CCOC(=O)C[C@H]1[C@H](OC(=O)c2ccc(-c3ccccc3)cc2)[C@@H](NC(=O)CC(C)C)c2cc(OCCCO)ccc2N1C(=O)Cc1ccc(OC)cc1,-0.931 (inactive),-0.323,3.94 (inactive),0.786 (inactive),-0.348 (inactive),0.261 (inactive),-0.0775,-0.521 (inactive),1.12 (inactive),2.11,-0.39,0.22,-0.114,-1.7,-0.194,0.593,-1.43 (inactive),0.908,0.185,0.207 (inactive)
COCCOC(=O)N1C(=O)[C@@]2(c3ccccc31)[C@H](c1ccc(OCCO)cc1)N1[C@H](c3ccccc3)[C@H](c3ccccc3)OC(=O)[C@H]1[C@@H]2C(=O)N1CCN(c2ncccn2)CC1,0.118 (inactive),0.547,22.1 (active),6.25 (inactive),1.4 (inactive),1.56 (inactive),0.0018,1.19 (inactive),0.262 (inactive),0.618,-0.158,1.39,-0.29,-1.12,-1.12,1.03,0.358 (inactive),0.1,-1.1,0.345 (inactive)
NCCCC[C@@H]1NC(=O)[C@H]2C[C@@H](C(=O)NCc3ccc(F)cc3)[C@@H](c3ccc(O)cc3)N2C1=O,-0.495 (inactive),0.954,2.55 (inactive),0.724 (inactive),-3.15 (inactive),0.302 (inactive),-0.516,0.903 (inactive),0.941 (inactive),0.993,-0.494,-0.0841,-0.666,-0.206,0.307,-1.64,-0.4 (inactive),0.667,0.0192,-0.537 (inactive)
CC(=O)c1ccc(C(O)C2C=CC3C(=O)N(C)C(=O)C3N2NC(=O)OC(C)(C)C)cc1 (stereo not given),-1.33 (inactive),0.186,1.24 (inactive),0.957 (inactive),0.0395 (inactive),0.95 (inactive),-1.51,-0.455 (inactive),-1.57 (inactive),-1.01,-1.02,-0.701,-0.831,-0.682,-0.193,-1.29,-0.82 (inactive),-0.539,0.485,-0.659 (inactive)
COc1ccc(NN2C(C(O)c3ccc(OC)cc3)C=CC3C(=O)N(C4CCCCC4)C(=O)C32)cc1 (stereo not given),-0.625 (inactive),0.0768,9.1 (active),1.69 (inactive),0.722 (inactive),0.63 (inactive),-0.613,-1.34 (inactive),-1.1 (inactive),-2.54,-0.285,-1.29,1.24,0.764,-0.512,-0.126,0.0238 (inactive),0.417,-1.44,0.965 (inactive)
NC(=O)[C@@]1(CCS(=O)(=O)c2ccccc2)COC(c2ccc(OCCCO)cc2)=N1,1.05 (inactive),0.281,22.1 (active),4.56 (inactive),0.815 (inactive),0.939 (inactive),-0.192,-2.33 (inactive),-0.383 (inactive),-0.124,-0.339,-0.519,0.344,-0.0256,0.458,-0.522,-0.762 (inactive),-0.436,-0.942,-0.721 (inactive)
